Results: PubChem BioAssay AID1159580 (chemical genetic matrix, 2015)
Several values for one entry are separate records, joined by “and”; a condition that tells them apart may be missing. Equal entries are not always repeated. Out of some 5,500 compounds screened, about 2,000 (36%) were called active. About 18% were inconclusive and are not listed. Rule as the data show it: active = normalized growth mostly below about 0.91 (no sharp cut-off); inconclusive = no clear call, values can overlap the other calls; inactive = mostly above about 0.92. Some of the results follow.

Test: chemical genetic growth profiling, strain panel (AID 1159580);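 also: tested at 20 µM; growth read once vehicle control cultures reached saturation at 30 °C; 1 = growth at the plate median or of vehicle wells; lower values mean less growth of the strain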
Conditions: S. cerevisiae deletion strains, growth OD

Measured: normalized growth

COC(=O)[C@@H]1OC(=O)C2OC23[C@@]1(C)CCC1[C@]2(C)C(C[C@@H](O)[C@]13C)C(C)(C)[C@H](OC(C)=O)C[C@@H]2OC(C)=O (stereo not given in full)
inactive: locus YAL021C, strain ccr4, hits give low values 1 | locus YAL026C, strain drs2, hits give low values 1.01 | locus YAL030W, strain snc1, hits give low values 1 | locus YBL061C, strain skt5, hits give low values 1 | locus YBR009C, strain hhf1, hits give low values 1.03 | locus YBR021W, strain FUR4, hits give low values 0.993 | locus YBR023C, strain chs3, hits give low values 0.997 | locus YBR171W, strain sec66, hits give low values 0.995 | locus YBR229C, strain ROT2, hits give low values 1.01 | locus YBR231C, strain swc5, hits give low values 1.01 | locus YBR279W, strain paf1, hits give low values 1 | locus YCL011C, strain gbp2, hits give low values 1.01 | locus YCL016C, strain dcc1, hits give low values 1 | locus YCL029C, strain bik1, hits give low values 1.01 | locus YCL069W, strain vba3, hits give low values 0.996 | locus YCR088W, strain abp1, hits give low values 0.991 | locus YDL005C, strain med2, hits give low values 0.987 | locus YDL035C, strain GPR1, hits give low values 1.05 | locus YDL040C, strain nat1, hits give low values 1 | locus YDL074C, strain BRE1, hits give low values 1.06 | locus YDL101C, strain DUN1, hits give low values 1.02 | locus YDL134C, strain PPH21, hits give low values 1.02 | locus YDL185W, strain tfp1, hits give low values 1.01 | locus YDL192W, strain arf1, hits give low values 1.01 | locus YDR001C, strain nth1, hits give low values 0.997 | locus YDR069C, strain doa4, hits give low values 1.01 | locus YDR101C, strain arx1, hits give low values 1.03 | locus YDR137W, strain rgp1, hits give low values 1.03 | locus YDR150W, strain NUM1, hits give low values 1.01 | locus YDR159W, strain sac3, hits give low values 0.985 | locus YDR162C, strain NBP2, hits give low values 1.03 | locus YDR195W, strain ref2 0.988 | locus YDR297W, strain sur2, hits give low values 0.989 | locus YDR318W, strain mcm21, hits give low values 0.995 | locus YDR334W, strain swr1, hits give low values 1 | locus YDR335W, strain msn5, hits give low values 1 | locus YDR388W, hits give low values 1.01 | locus YDR392W, strain spt3, hits give low values 1.01 | locus YDR502C, strain sam2, hits give low values 1 | locus YEL003W, strain gim4, hits give low values 1 | locus YEL037C, strain rad23, hits give low values 1 | locus YEL061C, strain CIN8 (second series), hits give low values 0.986 | locus YEL061C, strain CIN8, hits give low values 1.01 | locus YER015W, strain faa2, hits give low values 0.994 | locus YER016W, strain bim1, hits give low values 1 | locus YER110C, hits give low values 0.995 | locus YER111C, strain swi4, hits give low values 1 | locus YER155C, strain BEM2 (second series), hits give low values 1.01 | locus YER155C, strain BEM2, hits give low values 0.989 | locus YER167W, strain BCK2, hits give low values 1.02 | locus YFR010W, strain ubp6, hits give low values 1.02 | locus YGL078C, strain dbp3, hits give low values 1.01 | locus YGL086W, strain mad1, hits give low values 0.996 | locus YGL167C, strain pmr1, hits give low values 1 | locus YGL173C, strain kem1, hits give low values 1 | locus YGL227W, strain vid30, hits give low values 1.01 | locus YGL240W, strain doc1, hits give low values 1 | locus YGL248W, strain PDE1, hits give low values 1.01 | locus YGL253W, strain hxk2, hits give low values 1.01 | locus YGR135W, strain pre9, hits give low values 0.971 | locus YGR252W, strain gcn5, hits give low values 0.966 | locus YHR013C, strain ard1, hits give low values 0.989 | locus YHR027C, strain rpn1, hits give low values 1 | locus YHR030C, strain SLT2, hits give low values 0.998 | locus YHR079C, strain IRE1 (second series), hits give low values 1 | locus YHR079C, strain IRE1, hits give low values 1.01 | locus YHR094C, strain hxt1, hits give low values 1.01 | locus YHR129C, strain ARP1, hits give low values 0.999 | locus YHR142W, strain chs7, hits give low values 1 | locus YHR200W, strain rpn10, hits give low values 1.01 | locus YIL066C, strain RNR3, hits give low values 1.03 | locus YIL073C, strain SPO22, hits give low values 1.03 | locus YIL125W, strain kgd1, hits give low values 0.997 | locus YIR030C, strain dcg1, hits give low values 0.992 | locus YJL092W, strain hpr5, hits give low values 0.997 | locus YJL095W, strain BCK1 (second series), hits give low values 0.989 | locus YJL095W, strain BCK1, hits give low values 1 and 0.991 | locus YJL115W, strain asf1, hits give low values 0.995 | locus YJL129C, strain trk1, hits give low values 0.995 | locus YJL134W, strain LCB3, hits give low values 1.01 | locus YJL154C, strain vps35, hits give low values 1.01 | locus YJL164C, strain tpk1, hits give low values 1.02 | locus YJL166W, strain qcr8, hits give low values 1.01 | locus YJL168C, strain set2, hits give low values 0.998 | locus YJL187C, strain SWE1 (second series), hits give low values 1 | locus YJL187C, strain SWE1, hits give low values 1.01 | locus YJR066W, strain TOR1, hits give low values 0.913 | locus YKL009W, strain mrt4, hits give low values 0.998 | locus YKL068W, hits give low values 1 | locus YKL085W, strain MDH1 (second series), hits give low values 0.999 | locus YKL085W, strain MDH1, hits give low values 0.999 | locus YKL160W, strain elf1, hits give low values 1 | locus YKL190W, strain CNB1, hits give low values 1.01 | locus YKR001C, strain vps1, hits give low values 1.01 | locus YKR026C, strain gcn3, hits give low values 0.993 | locus YKR091W, strain srl3, hits give low values 0.999 | locus YLL001W, strain dnm1, hits give low values 1.01 | locus YLL026W, hits give low values 0.998 | locus YLL041C, strain sdh2, hits give low values 0.995 | locus YLR027C, strain aat2, hits give low values 1.01 | locus YLR039C, strain RIC1, hits give low values 1.12 | locus YLR058C, strain SHM2, hits give low values 1.02 | locus YLR102C, strain apc9, hits give low values 1 | locus YLR113W, strain HOG1, hits give low values 1.08 | locus YLR221C, strain rsa3, hits give low values 0.999 | locus YLR258W, strain gsy2, hits give low values 1.01 | locus YLR262C, strain YPT6 (second series), hits give low values 0.997 | locus YLR268W, strain sec22, hits give low values 1.02 | locus YLR320W, strain mms22, hits give low values 1 | locus YLR330W, strain CHS5, hits give low values 1.01 | locus YLR342W, strain FKS1, hits give low values 1 | locus YLR357W, strain rsc2, hits give low values 0.969 | locus YLR370C, strain arc18, hits give low values 1.01 | locus YLR371W, strain rom2, hits give low values 0.988 | locus YLR384C, strain iki3, hits give low values 0.988 | locus YLR418C, strain cdc73, hits give low values 0.972 | locus YML016C, strain PPZ1, hits give low values 1.01 | locus YML032C, strain rad52, hits give low values 1.01 | locus YML120C, strain ndi1, hits give low values 0.994 | locus YML124C, strain tub3, hits give low values 0.987 | locus YMR058W, strain fet3, hits give low values 1.01 | locus YMR078C, strain ctf18, hits give low values 1 | locus YMR125W, strain sto1, hits give low values 0.987 | locus YMR129W, hits give low values 0.996 | locus YMR205C, strain PFK2, hits give low values 1.01 | locus YMR223W, strain ubp8, hits give low values 0.985 | locus YMR231W, strain pep5, hits give low values 0.994 | locus YMR307W, strain GAS1, hits give low values 0.996 | locus YNL067W, strain RPL9B, hits give low values 1.01 | locus YNL071W, strain lat1, hits give low values 0.997 | locus YNL183C, strain NPR1, hits give low values 0.95 | locus YNL209W, strain ssb2, hits give low values 1.01 | locus YNL233W, strain BNI4, hits give low values 1.01 | locus YNL248C, strain rpa49, hits give low values 0.997 | locus YNL250W, strain rad50, hits give low values 1 | locus YNL271C, strain bni1, hits give low values 1.01 | locus YNL298W, strain CLA4, hits give low values 1.01 | locus YNL307C, strain MCK1, hits give low values 1.01 | locus YNL322C, strain KRE1 (second series), hits give low values 0.998 | locus YNL322C, strain KRE1, hits give low values 1.02 | locus YNR049C, strain mso1, hits give low values 0.988 | locus YNR052C, strain pop2, hits give low values 0.996 | locus YOL012C, strain htz1 0.946 | locus YOL147C, strain pex11, hits give low values 0.998 | locus YOR001W, strain rrp6, hits give low values 1.03 | locus YOR061W, strain CKA2, hits give low values 1.02 | locus YOR069W, strain VPS5, hits give low values 1.01 | locus YOR070C, strain gyp1, hits give low values 1 | locus YOR080W, strain dia2, hits give low values 1.01 | locus YOR083W, strain WHI5, hits give low values 1 | locus YOR106W, strain vam3, hits give low values 1.02 | locus YOR136W, strain idh2, hits give low values 0.989 | locus YOR144C, strain elg1, hits give low values 1.01 | locus YOR184W, strain ser1, hits give low values 1.01 | locus YOR231W, strain MKK1, hits give low values 1.01 | locus YOR265W, strain rbl2, hits give low values 0.983 | locus YOR270C, strain vph1, hits give low values 1.02 | locus YOR290C, strain snf2, hits give low values 1 | locus YOR316C, strain cot1, hits give low values 1 | locus YPL051W, strain arl3, hits give low values 1.01 | locus YPL055C, strain LGE1, hits give low values 1.03 | locus YPL078C, strain atp4, hits give low values 1.01 | locus YPL106C, strain sse1, hits give low values 0.999 | locus YPL240C, strain hsp82, hits give low values 1 | locus YPL256C, strain CLN2, hits give low values 1.01 | locus YPR119W, strain clb2, hits give low values 1 | locus YPR141C, strain kar3, hits give low values 1 | locus YPR163C, strain tif3, hits give low values 1.01 | locus YPR167C, strain met16, hits give low values 1 | strain wtn01, hits give low values 1
